Reference: PubChem BioAssay AID1495 (Sanford-Burnham Center for Chemical Genomics, 2009)
Entries with a potency or affinity are not part of this list. Active and inactive are the calls of the source.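 Rule for the calls: active = calorimetric dissociation constant under 10 µM against either the substrate-binding domain or full-length DnaK; inactive = the rest.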

The compounds below were run against Chaperone protein DnaK (Escherichia coli) (UniProt C3TRK2) (assay: E. coli DnaK binders, calorimetric Kd – biophysical, isothermal titration calorimetry, beta-domain, full-length DnaK, orthogonal assay for DnaK modulator project, SAR follow-up (AID 1495)). Conditions: purified DnaK, isothermal titration calorimetry binding.

SMILES	outcome
Cc1ccc(C(=O)NCc2ccc(F)cc2)o1	inactive
Cc1ccc(CNC(=O)c2ccc([N+](=O)[O-])o2)cc1	inactive
Cc1ccc(C(=O)NCc2ccc(Cl)cc2)o1	inactive
O=C(Nc1ncc2ccccc2n1)c1cccs1	active
O=C(NCc1ccccc1F)c1cccs1	inactive
